In PubChem BioAssay AID1117319 (Southern Research Institute, 2015):
“And” between values parts separate entries of the source, which are not always exact repeats. Equal entries are not always repeated. The campaign covered roughly 260,000 compounds. About 1,500 (0.58%) were called active. About 5% were inconclusive and are not listed. Only a sample is shown. Results with a measured potency or affinity are listed apart. A number with no mark means an inactive call.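 How the source made its calls: active means inhibition above a set limit at one or more doses, reproduced on every date tested; inconclusive means results disagree between test dates, or hit never tested in dose response; inactive means the rest.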

These compounds were tested against Virion infectivity factor (Human immunodeficiency virus type 1 group M subtype B (isolate BH10)) + Virion infectivity factor (Human immunodeficiency virus type 1 group M subtype B (isolate BRU/LAI)) + Virion infectivity factor (Human immunodeficiency virus type 1 group M subtype B (isolate PCV12)) + Virion infectivity factor (Human immunodeficiency virus type 1 group M subtype B (isolate HXB2)) + DNA dC->dU-editing enzyme APOBEC-3G (Homo sapiens) (UniProt P69720+P69721+P69722+P69723+Q9HC16) (assay: inhibitors of Vif binding to APOBEC3G peptide, primary screen, biochemical, TR-FRET, GST-Vif 1-94, biotin-A3G peptide, dose response retest (AID 1117319;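 further: Vif residues 1-94 fused to GST binding biotinylated APOBEC3G peptide 110-148; 0% = full assay without inhibitor and 100% = GST in place of GST-Vif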)). Conditions: stronger effect = higher value.

SMILES	inhibition
CCc1nn2c(=O)cc(COc3ccc(/C=C4\C(=N)N5N=C(CC(C)C)SC5=NC4=O)cc3)nc2s1	9.59%
COc1ccc(OC)c(C2C(C(=O)c3cccs3)=C(O)C(=O)N2CCN(C)C)c1 (configuration not stated)	0.56%
CN1CCN(CCCNC(=O)c2ccc(/C=C3/Sc4ccccc4N(Cc4cccc(Cl)c4)C3=O)cc2)CC1	2.32%
O=C(C1=C[C@H](c2ccc(Br)cc2)C[C@H](OCc2ccc(CO)cc2)O1)N1CCOCC1	15.5%
Clc1ncc2[nH]cnc2n1	1.24%
COc1cccc(NC2CC(=O)N(CCc3ccccc3)C2=O)c1 (configuration not stated)	1.52%
COc1ccc(NC2CC(=O)N(CCc3ccccc3)C2=O)cc1 (configuration not stated)	25.7%
Nc1ccccc1C(=O)/C=C/c1ccc2c(c1)OCO2	3.13%
COC(=O)/C=C/c1ccc2c(c1)OCO2	4.78%
Cc1ccc(C(=O)C=Cc2ccc3c(c2)OCO3)c(C)c1	0.22%
O=C(/C=C/c1ccc(F)cc1)c1cc(Br)ccc1O	-1.23%
O=C(/C=C/c1ccc2c(c1)OCO2)c1ccc(O)cc1O	8.42%
O=C(/C=C/c1ccccc1)c1cc(Br)ccc(=O)c1O	24.6%
COC(=O)c1ccccc1NC(=O)CSc1nnc(COc2cccc(OC)c2)n1C	0.63%
COc1ccc(CNC(=O)CSc2ncnc3ccccc23)cc1OC	-8.65%
COc1ccc(N2CCN(CC(=O)Nc3ccc(SC(F)F)cc3)CC2)cc1	27.3%
N#Cc1c(NC(=S)NC(=O)Cc2cccs2)sc2c1CCCCC2	12.2%
COc1ccccc1N1CCN(C(=O)COc2ccc(S(=O)(=O)NC(C)C)cc2)CC1	0.75%
O=C(O)COc1ccccc1-c1ccccc1	-0.72%
CN1CCC(N(C)C(=O)COc2ccccc2Cl)CC1	-7.89%
N#Cc1ccc(C(=O)NC2CCCc3ccccc32)cc1 (configuration not stated)	5.64%

SMILES	inhibition
Cc1cn([C@H]2C[C@H](O)[C@@H](CNCc3ccc(F)c(N4CCOCC4)c3)O2)c(=O)[nH]c1=O	-0.24%
CC(=O)Nc1ccccc1NC(=O)COc1cccc2ccccc12	-3.58%
COc1ccc(CCN=Cc2c(C)[nH]n(-c3ccc([N+](=O)[O-])cc3)c2=O)cc1OC	3.12%
Cc1ccc(S(=O)(=O)Nc2cccc(-n3cnnn3)c2)cc1	-12.1%
CC(=O)Nc1ccc(S(=O)(=O)Nc2cccc(-n3cnnn3)c2)cc1	-3.6%
NNC(=O)C1CC1c1ccc(Cl)cc1 (configuration not stated)	-1.47%
CC(C)NC(=O)C1CCN(C2CCN(Cc3nc(C(C)C)cs3)CC2)CC1	10.5%
CC(=O)C(Sc1nc(NC(C)(C)C)nc(N(C)C)n1)C(C)=O	-1.75%
O=C(CCNS(=O)(=O)c1ccc(Br)s1)Nc1ccc(Cl)cc1	-2.43%
CCOC(=O)c1ccc(CC(=O)c2oc3cc(O)ccc3c2C)o1	29.3%
Cc1cc(O)cc(O)c1C(=O)Cc1ccccc1	31%
COC(=O)c1ccc(CC(=O)c2ccc(O)cc2O)o1	21.4%
CCOC(=O)c1ccc(CC(=O)c2ccc(O)cc2O)o1	16.6%
Cc1onc(-c2c(Cl)cccc2Cl)c1C(N)=O	3.21%
Cc1nnc(-c2cccc(Br)c2)c2cn(-c3ccc(Br)cc3)nc12	-35.9%
CC(C)Oc1cc(NC(=O)CS(=O)(=O)CC(=O)N(C)C)c(Cl)cc1Cl	4.46%
O=C(COc1ccc2c(c1)CCC2)NCc1ccccc1	6.52%
COc1ccccc1CNC(=O)COc1ccc2c(c1)CCC2	-14.6%
COc1cccc(COC(=O)C2CC(=O)N(Cc3ccccc3)C2)c1OC (configuration not stated)	4.65%
Cc1cc2nc(C)n(CCCNC(=O)Nc3ccc(C#N)cc3)c2cc1C	-0.77%
CCOc1ccc(NC(=O)NCCCn2c(C)nc3cc(C)c(C)cc32)cc1	3.24%

SMILES	inhibition
CCCCSc1nnc(CCCCCNC(=O)OC(C)(C)C)o1	1.82%
CN(C)S(=O)(=O)c1ccc(C(=O)OCC(=O)Nc2ccc(OC(F)F)cc2)cc1	-3.03%
NNC(=O)CCc1c[nH]c2ccccc12	1.22%
NC(=O)CCc1c[nH]c2ccccc12	14.6%
O=C(NC(=O)c1cccc(F)c1)Nc1nc(-c2ccc(F)cc2)cc(C(F)(F)F)n1	0.6%
Cc1nc([N+](=O)[O-])cn1CC(=O)c1ccc(F)cc1	-8.97%
CCn1c(SCC(=O)N2CCCc3ccccc32)nc2ccccc2c1=O	-1.92%
CN(C(=O)c1ccccc1C(=O)OCC(=O)Nc1ccccc1)c1ccccc1	-8.92%
O=C(CCNS(=O)(=O)c1ccc(Br)s1)NCc1ccc2c(c1)OCO2	-6.46%
CCO[C@@H]1OC(C(=O)NCc2ccccc2)=C[C@H](c2coc3ccccc3c2=O)[C@H]1CCCO	6.31%
Cc1cc(C)c(C(=O)/C=C/c2cccs2)c(=O)[nH]1	1.47%
Cc1ccc(/C=C/C(=O)c2c(C)cc(C)[nH]c2=O)cc1	-2.58%
CCn1c(O)c(N=Nc2ccc(Cl)c(C(=O)O)c2)c2ccccc21	16%
O/N=C/c1nc2cc(Cl)ccc2o1	4.03%
CC(=O)N(C1=C(N)C(=O)c2ccccc2C1=O)c1ccccc1	4.9%
CC(=O)N(C1=C(N2CCOCC2)C(=O)c2ccccc2C1=O)c1ccc(C(=O)O)cc1	14.4%
COC(=O)c1[nH]c2c(c1C)C(=O)CC(c1ccc(OC)c(OC)c1)C2 (configuration not stated)	-9.19%
C=CC[C@@H](CC(=O)N[C@H](CO)Cc1ccccc1)C(=O)N[C@@H](COC(=O)[C@@H](CC=C)CC(=O)OC(C)(C)C)Cc1ccccc1	-0.04%
CC1=C(C(=O)Nc2ccc(C)cc2)C(c2ccc(N(C)C)cc2)NC(=O)N1 (configuration not stated)	-2.24% and 24.2%
CC1=C(C(=O)Nc2ccccc2)C(c2ccc(N(C)C)cc2)NC(=O)N1 (configuration not stated)	8.56%
